Laboratory results reported in the supplement of paper PMC10127200.
Structures can show the parent of a compound that is named as a salt.

tested on: FB; assay: Euclidean distance of Cell Painting phenotypic profile (signed KS, 77 features) to DMSO centroid (dimensionless distance); 5 or 10 uM (library dependent); higher = stronger phenotypic change vs DMSO (phenoactivity); settings: 48 h
Method in brief: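 Stained cells were imaged confocally at 20X with 9 fields per well, after 48 h of exposure to library compounds at 10 or 5 uM (set by library; 0.1% DMSO final). The cells were five cancer lines and a healthy fibroblast line. From the images, Harmony extracted 77 features, each expressed as a signed Kolmogorov-Smirnov statistic relative to same-plate vehicle wells. Phenoactivity is measured as Euclidean distance to the median vehicle profile, using plate-position-corrected, correlation-weighted profiles averaged across replicates at the top dose.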

Row | SMILES | Euclidean distance
1 | CCCc1nn(C)c2c(=O)[nH]c(-c3cc(S(=O)(=O)N4CCN(C)CC4)ccc3OCC)nc12 [Sildenafil Mesylate] | 1
2 | Cc1cnc(Nc2ccc(N3CCN(C)CC3)cc2)nc1Nc1cccc(S(=O)(=O)NC(C)(C)C)c1 | 3.58
3 | Cc1cc2ncc(C(=O)NCC(C)(C)NCC(=O)N3CCC[C@H]3C#N)cn2n1 [Anagliptin] | 1.29
4 | O=C(OCc1ccccc1)c1ccccc1 [Benzyl benzoate] | 0.794
5 | CO[C@H]1C[C@@H]2CC[C@@H](C)[C@@](O)(O2)C(=O)C(=O)N2CCCC[C@H]2C(=O)O[C@H]([C@H](C)C[C@@H]2CC[C@@H](OC(=O)C(C)(CO)CO)[C@H](OC)C2)CC(=O)[C@H](C)/C=C(\C)[C@@H](O)[C@@H](OC)C(=O)[C@H](C)C[C@H](C)/C=C/C=C/C=C/1C | 2.95
6 | CCS(=O)(=O)c1cccc(-c2cc(C(=O)NC3CCN(C)CC3)c(C)c3[nH]c4ncc(C)cc4c23)c1 | 3.63
7 | NC(=O)c1ccccc1O [Salicylamide] | 1.4
8 | CC(C(=O)O)c1ccc(C(=O)c2cccs2)cc1 (stereo not given) [Suprofen] | 0.981
9 | CCCCCCCCCC(=O)N[C@H]1[C@H](Oc2c3cc4cc2Oc2ccc(cc2Cl)[C@@H](O[C@@H]2O[C@H](CO)[C@@H](O)[C@H](O)[C@H]2NC(C)=O)[C@@H]2NC(=O)[C@H](NC(=O)[C@@H]4NC(=O)[C@H]4NC(=O)[C@@H](Cc5ccc(c(Cl)c5)O3)NC(=O)[C@H](N)c3ccc(O)c(c3)Oc3cc(O)cc4c3)c3ccc(O)c(c3)-c3c(OC4O[C@H](CO)[C@@H](O)[C@H](O)[C@@H]4O)cc(O)cc3[C@@H](C(=O)O)NC2=O)O[C@H](CO)[C@@H](O)[C@@H]1O (stereo not given in full) [Teicoplanin] | 0.777
10 | Cc1cccc(C)c1NC(=O)C1CCCCN1C (stereo not given) [Mepivacaine HCl] | 1.28
11 | Cc1nc2cccc(N)c2c(=O)n1C1CCC(=O)NC1=O (stereo not given) [Avadomide(CC-122)] | 1.02
12 | CC[C@]1(O)C[C@@H]2CN(CCc3c([nH]c4ccccc34)[C@@](C(=O)OC)(c3cc4c(cc3OC)N(C)[C@H]3[C@@](O)(C(=O)OC)[C@H](OC(C)=O)[C@]5(CC)C=CCN6CC[C@]43[C@@H]65)C2)C1 [Vinblastine sulfate] | 3.49
13 | CC1(COc2ccc3c(c2)ncn3-c2ccc3cccc(N4CCC(N)CC4)c3n2)COC1 | 3.75
14 | CCCCNc1ncc(-c2ccc(CN3CCOCC3)cn2)c(NC2CCC(O)CC2)n1 (stereo not given) | 1.26
15 | CC(C[N+](C)(C)C)OC(N)=O (stereo not given) [Bethanechol chloride] | 0.979
16 | CN1CCC(=C2c3ccccc3C=Cc3ccccc32)CC1 [Cyproheptadine hydrochloride] | 1.89
17 | O=C(NCc1ccccc1)c1csc(Nc2ccncn2)n1 [Thiazovivin] | 2.01
18 | CCC[C@@H]1C[C@@H](C(=O)N[C@@H]([C@H]2O[C@H](SC)[C@H](O)[C@@H](O)[C@H]2O)[C@H](C)Cl)N(C)C1 [Clindamycin HCl] | 0.761
19 | Cc1ccsc1/C=C/C1=NCCCN1C [Morantel tartrate] | 1.19
20 | CN(C)c1nc(N(C)C)nc(N(C)C)n1 [Altretamine] | 1.32

Row | SMILES | Euclidean distance
21 | c1cnc(N2CCN(Cc3ccc4c(c3)OCO4)CC2)nc1 [Piribedil] | 1.05
22 | Fc1cc(-c2cccc3ncc(-c4cnn(C5CCNCC5)c4)nc23)cc(F)c1CN1CCOCC1 | 3.84
23 | CN(C(=O)c1c(O)c2ccccc2n(C)c1=O)c1ccccc1 [Roquinimex] | 1.32
24 | COc1cccc(CCc2ccccc2OCC(CN(C)C)OC(=O)CCC(=O)O)c1 (stereo not given) [Sarpogrelate hydrochloride] | 1.27
25 | Cc1csc(-c2nnc(Nc3ccc(Oc4ncccc4-c4ccnc(N)n4)cc3)c3ccccc23)c1 | 2.44
26 | N=C(N)NC(=O)c1nc(Cl)c(N)nc1N [Amiloride HCl] | 0.922
27 | CCOC(=O)N1c2ccc(C(F)(F)F)cc2[C@@H](N(Cc2cc(C(F)(F)F)cc(C(F)(F)F)c2)C(=O)OC)C[C@H]1CC [Torcetrapib] | 0.99
28 | CC(C)C(=O)Oc1ccc(CO)cc1[C@H](CCN(C(C)C)C(C)C)c1ccccc1 [Fesoterodine Fumarate] | 0.688
29 | CC1(C)S[C@@H]2[C@H](NC(=O)[C@H](N)c3ccccc3)C(=O)N2[C@H]1C(=O)O [Ampicillin sodium] | 0.59
30 | CCCCCOC(=O)Nc1nc(=O)n([C@@H]2O[C@H](C)[C@@H](O)[C@H]2O)cc1F [Capecitabine] | 0.899
31 | CNC(=O)c1ccc2cc([C@@]3(O)CCn4cncc43)ccc2c1 [TAK-700 (Orteronel)] | 1.1
32 | CC1(C)OC[C@@H](COC(=O)CCc2ccc(OC[C@@H](O)CNCCNC(=O)N3CCOCC3)cc2)O1 [Landiolol hydrochloride] | 1.04
33 | CS(=O)(=O)c1ccc(C2=C(c3ccccc3)C(=O)OC2)cc1 [Rofecoxib] | 0.821
34 | C=C1[C@H](CO)[C@@H](O)C[C@@H]1n1cnc2c(=O)[nH]c(N)nc21 [Entecavir] | 1.14
35 | CO[C@H]1C[C@@H]2CC[C@@H](C)[C@@](O)(O2)C(=O)C(=O)N2CCCC[C@H]2C(=O)O[C@H]([C@H](C)C[C@@H]2CC[C@@H](O)[C@H](OC)C2)CC(=O)[C@H](C)/C=C(\C)[C@@H](O)[C@@H](OC)C(=O)[C@H](C)C[C@H](C)/C=C/C=C/C=C/1C [Rapamycin (Sirolimus)] | 3.07
36 | c1ccc2c(c1)CCCC2C1=NCCN1 (stereo not given) [Tetryzoline] | 1.09
37 | Nc1ccc(S(=O)(=O)Nc2cnc3ccccc3n2)cc1 [Sulfaquinoxaline sodium] | 1.36
38 | NC(=O)N1CCC(CC(=O)N2CCC([C@H]3c4ncc(Br)cc4CCc4cc(Cl)cc(Br)c43)CC2)CC1 [Lonafarnib] | 2.36
39 | CNC[C@H](O)c1cccc(O)c1 [Phenylephrine HCl] | 1.34
40 | CCn1cc(C(=O)O)c(=O)c2cc(F)c(N3CCNCC3)nc21 [Enoxacin Sesquihydrate] | 0.738
